The values below come from article PMC12136788.

Residue numbers refer to the chain shown, from its start. The full ranking holds about 24,000 sequences; the median of “enrichment r” is about 0.99, and the highest 2% start at about 3.7. This is one part of a sample in which the highest values are shown more often than they occur.

Sequences and labels used below:
T1: UNK ZnF1-3 (human, UniProt Q9C0B0 31-174)
T1 sequence: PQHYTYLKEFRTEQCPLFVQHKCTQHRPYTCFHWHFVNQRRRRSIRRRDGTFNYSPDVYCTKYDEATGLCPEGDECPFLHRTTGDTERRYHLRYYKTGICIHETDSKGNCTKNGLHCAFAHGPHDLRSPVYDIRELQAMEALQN

B1: chr12:73045124:73045125:+_ENSMUSG00000034574_ENSMUST00000085299|mus_mus|FALSE|FALSE (ssRNA)
RNA: GGGAGUUCUACAGUCCGACGAUCGCCUUGAGAGUUGUUCAUUAGUGCCUUUAUACAGCCAAUGAGGGAGGUGUGUAUCCGAGACUCAGAGGUCUCAUAGUCCAUGGUCUUCAGAAAGUUGAGAAUACAUGACAGGCCAUCCAACAACAGAGGAUUGAGCAUCA
B2: chr16:57473197:57473198:-_ENSG00000005194_ENST00000569370|hu_hu|motif|central (ssRNA)
RNA: GGGAGUUCUACAGUCCGACGAUCGAUCCGGGCGAUUUCAGCCAAAAUCUCAGCACUGUGCAGAGUGGUGCUUCCUGGGACGGAACCUGACAAAAUAAUGUCAAAGCUGGAUUCUUUGUGGGCAGAUUGCAACAGCUGCUUGAUCAACAGAGGAUUGAGCAUCA
B3: chrX:114877694:114877695:+_ENSG00000102024_ENST00000355899|hu_hu|FALSE|FALSE (ssRNA)
RNA: GGGAGUUCUACAGUCCGACGAUCGUUGAGUUUGGGGUUUCCACUGACAACAUCAGCAGGGGUAACAAACUGUCUGCAACCUAAUUUAUCUGCUUGUUGAAGCAUACUCUCAGCUCUCUUCAAAUCAUCUGUUUCAUUGAAACCCAACAGAGGAUUGAGCAUCA
B4: 31603315_31603435_826_3pUTR_ENSMUSG00000024261_ENSMUST00000025110|mouse|control|control (ssRNA)
RNA: GGGAGUUCUACAGUCCGACGAUCUUCCUGAGCACUCUGGUCUUCACUCUGUGCUUCUUCUCUGGUAAGAUUGUCAUUUUGAUGUACGGGUCAGAGGUCAUGGAUUGCUCGUCCAUGGCUGGUAAGCCCUGGGCUUCCUUGAUGCAACAGAGGAUUGAGCAUCA
B5: 171883182_171886102_1035_3pUTR_ENSMUSG00000026675_ENSMUST00000027989|mouse|control|control (ssRNA)
RNA: GGGAGUUCUACAGUCCGACGAUCUUCUGAACGGUGGUCCUGACACGCUUUUCCAGCUCCAGUAAGACCUCAUAGAAUUUUUCAGCAGUGUCUUCAUCUAUGUCCAUCUUUUGGCCCGUGACGUAAUUAGUCCCAAAUCCCGAGCAACAGAGGAUUGAGCAUCA
B6: 82050892_82051012_2182_ncRNA_ENSMUSG00000021134_ENSMUST00000153056|mouse|control|control (ssRNA)
RNA: GGGAGUUCUACAGUCCGACGAUCUUGUUUUGUUUUUUAAAAAAAGGCCCCCAGGGCAAGUUAUUUACAGUUUAAUUGCCACUGUCAACUGAUCUGGACCUGGACCGGGAUCGGGACCUCUGGCGAUCCACAGAUGCUGGAGAUCAACAGAGGAUUGAGCAUCA
B7: chr18:35731629:35731630:+_ENSMUSG00000037236_ENSMUST00000166793|mus_mus|FALSE|FALSE (ssRNA)
RNA: GGGAGUUCUACAGUCCGACGAUCUUAUAGAUCAAAAAAAAAAAAAAAAGUUUUAAAAGAUGGCCAAAAAGAAAGCUCAAGCUAGAAAGCUAGGUUAACUUUGCUUCAAAAAUGGUAACGCCAAGAAAAAGGAUCAAUAAGGACCAACAGAGGAUUGAGCAUCA
B8: chr13:59234359:59234360:+_ENSMUSG00000055254_ENSMUST00000079828|mus_mus|FALSE|FALSE (ssRNA)
RNA: GGGAGUUCUACAGUCCGACGAUCUAUGUAAAAAAUUGUUUUUGCUUUAUGUUGGUGAUGAAUGGACCAAAAGUUGAUAGAUAGAUAGAUAAAUAAAUAAAUAAAUAAAUAAAUACACAAAUAAAUAACGCCGAAGGGAAAGAACAACAGAGGAUUGAGCAUCA
B9: chr16:94651144:94651145:+_ENSMUSG00000040785_ENSMUST00000117648|mus_hu|mus_mus_mus_hu_True|58_98 (ssRNA)
RNA: GGGAGUUCUACAGUCCGACGAUCAUUUUCUUGAAUCAAGUGACCGAUAACAUAGUCCACUGCUUCAUUUAGAAAAUUUUUGCUAGAAAAACAGGUUGUAUAGUCUUCUGUGCUCAAAACUUUCCAAGAAAGCAAUUCUUUGAGCAACAGAGGAUUGAGCAUCA
B10: chr2:115689334:115689335:-_ENSMUSG00000027210_ENSMUST00000074285|mus_hu|FALSE|FALSE (ssRNA)
RNA: GGGAGUUCUACAGUCCGACGAUCCUCUUUGAAGAAGAGUCCCCCAAAAAUAAUAAUAAGAAUUGGCUUAUGAAGCACGAACUAUAAAGAUCUGUUUGAAACUAAAGGACACAUUUAUGGAGGAACAAAGGCCGGGCAUGAAAACAACAGAGGAUUGAGCAUCA
B11: chr14:54894545:54894546:-_ENSG00000100528_ENST00000216416|hu_hu|FALSE|FALSE (ssRNA)
RNA: GGGAGUUCUACAGUCCGACGAUCCAUUUGGUGGCUUUUUGCAUGCACUUAACUGGACCAAUUCUUCUGUGUGUUGUUCUAAGAGCUCACCAAAACAUAGAUCAUGCCAUAUAGGUAGUAAAAAAAUGCUAGAAGAUAAAAAGCCAACAGAGGAUUGAGCAUCA
B12: chr1:23636438:23636439:-_ENSG00000125944_ENST00000302271|hu_mus|FALSE|FALSE (ssRNA)
RNA: GGGAGUUCUACAGUCCGACGAUCUUUUGUAGGGCAGAUUUCAAAAAGGUGUGGUUAUAACAAUUUAAAAACACAGUUAACCUGCUUCUAGGAAUGCAAAACAUACAGUCAUAGGUUAUCUUCAAUACAAGGAAACUUAAGUCUCAACAGAGGAUUGAGCAUCA
B13: 151522442_151522562_447_CDS_ENSMUSG00000034021_ENSMUST00000016569|mouse|control|control (ssRNA)
RNA: GGGAGUUCUACAGUCCGACGAUCAUAAAUCCUGAAAAUAUCAGCAAGGCAGCAAGCCACCAGUAAACGAACAUCUUUAUCAGGAUGCUUGAGGAAGAAGUCAGAAGCAAGAUGUAAAGCUAGGUUUAGAUAAAGUUCCUUUUCCAACAGAGGAUUGAGCAUCA
B14: chr18:35731629:35731630:+_ENSMUSG00000037236_ENSMUST00000166793|mus_mus|motif|central (ssRNA)
RNA: B7 RNA with U82G, A83G
B15: chr13:100200628:100200629:-_ENSMUSG00000052727_ENSMUST00000064762|perfect_dup|FALSE|FALSE (ssRNA)
RNA: GGGAGUUCUACAGUCCGACGAUCGUCACCAGGUGUCUUCCCUCCACUGUCCUUCUCCAGGCCAGGUGUGGACAAAUCUCUAUUCAAGGCUAGAUGGUGUUGCAUUGUAUCGAAUAACACUGAGGCACGGAAGCCAUAGGGCUCCAACAGAGGAUUGAGCAUCA
B16: chr14:78183846:78183847:+_ENSG00000119705_ENST00000557342|hu_hu|hu_hu_hu_mus_False|78_88 (ssRNA)
RNA: GGGAGUUCUACAGUCCGACGAUCUCUCAGAAAUCUUUCUUCAUCAGCAUCAUCAGAUGUUUGCGGAGCCUUUGCUCUUUGAGCUUGAACGUGGAUCUAUGGGAGGGAAAGCACUGUCAGAAAAGGUAAUUUUUUUUUUAAAGACAACAGAGGAUUGAGCAUCA
B17: chr18:35731629:35731630:+_ENSMUSG00000037236_ENSMUST00000166793|mus_hu|FALSE|FALSE (ssRNA)
RNA: GGGAGUUCUACAGUCCGACGAUCUAUUUUAUAGAUUAAAAAAAAAAAUUUUUUUAAAGACGGCCAAAAAGAAAGCUCAAACUAGAAAGCUAGGUUAACUUUGCUUCAAAAAUGGUAACGCCAAGAAAAAGGAUCAAUAAGGACCAACAGAGGAUUGAGCAUCA
B18: chr18:51681570:51681571:-_ENSG00000134046_ENST00000256429|hu_hu|FALSE|FALSE (ssRNA)
RNA: GGGAGUUCUACAGUCCGACGAUCGAUAUAUACAUCAAAAAUACAUCUAAAAAGGCAUUGGUUAGUGCUAUUAAAAAGCUCUAUGUGCUCGGGUACAUUUUUUUUCUUACAGGCAAAAGCCAGUGGAAACAUUUUUGUUCAAUUCAACAGAGGAUUGAGCAUCA
B19: chr18:35731629:35731630:+_ENSMUSG00000037236_ENSMUST00000166793|mus_hu|motif|central (ssRNA)
RNA: B17 RNA with U82G, A83G
B20: chr1:66485654:66485655:+_ENSMUSG00000015222_ENSMUST00000024639|mus_hu|FALSE|FALSE (ssRNA)
RNA: GGGAGUUCUACAGUCCGACGAUCUUUUUAAAUAGAAAAUUGUAACAAUUACUACAGUUUGGGGAUGAGAUUAUUUAUUUUAUGGUUUAUAAAGAAUGAAUAUAACAACUGCUCAGAGCCCACUCCUGCCAAGAGCUCAUGCCUCAACAGAGGAUUGAGCAUCA
B21: chr7:127875444:127875445:+_ENSMUSG00000046096_ENSMUST00000060175|mus_hu|FALSE|FALSE (ssRNA)
RNA: GGGAGUUCUACAGUCCGACGAUCAAAGGCAUAUAACAUAUAAAGAAAAUAUUGUAUUGCUCAGGUUUUGGUAAAGAUGUAUUAAUAAUGCUUACAGAUAAAAAUAAUGAAAUUAGUGUUGUAAAUAGCCAAAAUAGCCAGAUACAACAGAGGAUUGAGCAUCA
B22: chr9:74904954:74904955:+_ENSMUSG00000007656_ENSMUST00000169492|mus_hu|FALSE|FALSE (ssRNA)
RNA: GGGAGUUCUACAGUCCGACGAUCCCAAAAGGUAAAUACAGAAGAAAUCAAUACAAUAGAGAUUAUAUUAAAUAAGAGUAACAUACAAAGCUAUAAUUAAGAUGAAGUAAUGAAAGCCAAAACAUUAAAAUUUUAAAACUUGCUCAACAGAGGAUUGAGCAUCA

The target in this assay is T1, UNK ZnF1-3. In words: nsRBNS (natural sequence RNA bind-n-seq); RBNS binding buffer (assumed for nsRBNS): 25 mM Tris pH 7.5, 150 mM KCl, 3 mM MgCl2, 0.01% Triton X-100, 500 ug/ml BSA, 20 U/ml SUPERase-In, 4 C; UNK is unkempt and MSI1 is Musashi-1; names of the RNAs are library labels; protein concentration not given here; high values mean tight binding.
Consider B1, for which the binding signal is 0.851 enrichment R.

Take B2: the binding signal stood at 1.32 enrichment R.

The molecule B3 had a binding signal of 0.755 enrichment R.

For the molecule B4, the binding signal stood at 0.411 enrichment R.

B5 showed a binding signal of 0.753 enrichment R.

As to B6, the binding signal was 1.31 enrichment R.

The molecule B7 came in with a binding signal of 7.98 enrichment R.

As to B8, the binding signal turned out to be 5.23 enrichment R.

Molecule B9 had a binding signal of 0.331 enrichment R.

B10 showed a binding signal of 2.27 enrichment R.

Molecule B11 returned a binding signal of 1.24 enrichment R.

For the molecule B12, the binding signal was found to be 1.23 enrichment R.

On to B13, for which the binding signal was found to be 1.36 enrichment R.

B14: the binding signal amounted to 8.04 enrichment R.

In turn, B15 came in with a binding signal of 1.14 enrichment R.

B16 returned a binding signal of 1.96 enrichment R.

B17 displayed a binding signal of 4.65 enrichment R.

Molecule B18 displayed a binding signal of 0.982 enrichment R.

Turning to B19, the binding signal was 5.52 enrichment R.

In turn, B20 returned a binding signal of 3.6 enrichment R.

B21 gave a binding signal of 5.6 enrichment R.

B22: the binding signal was determined as 3.69 enrichment R.
